The panel holds about 83,000 compounds, 20% with a hit somewhere; the sample as a whole holds those more often.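 Plates (96-well) were seeded with cells, treated with compound at one concentration, and incubated for 48 hours before percent growth was determined.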 Values without a mark were called inactive. Rule for the calls: active = growth percent below 10; inactive = the rest.

The test system of this assay is MDA-MB-468 breast. Briefly: NCI-60 one-dose screen, 48 h (100 = growth as untreated, 0 = no growth, -100 = all killed). The following applies: 10 µM unless noted.
On to `N#C/C(=C\c1cccc2cnccc12)n1nnc2cccc(F)c21`, for which the growth was 31.9%.
The result for `Oc1[nH]c2ccc(Cl)cc2c1/C=c1/ccc2c(c1)N=C(c1ccc(C(F)(F)F)cc1)N=2` reads 52.5%; that for `O=S(=O)(O)c1cnccn1`, 105%.

These data come from PubChem BioAssay (NCI).
